In PubChem BioAssay:
For part of these data: Potency and affinity values are given separately. Calls of active or inactive are those of the source.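 Rule for the calls, unless noted: active = primary screen activator hit with a dose response curve and TRPC4 channel activation at any tested dose; inactive = no activation, no dose response, or not a primary hit.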

What was measured:
[1] = tested on: TRPC4 beta (transient receptor potential cation channel C4), mouse; assay: activators of mouse TRPC4 channel, confirmation, cell-based, Fluo4 calcium, HEK293 TRPC4beta/mu-opioid, duplicates, 10 µM (AID 2426;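 active = fluorescence ratio normalized to control raised more than 50% in primary screen plus both repeat runs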); settings: Fluo4 calcium fluorescence, at 10 µM; hits give high values
[2] = tested on: transient receptor potential cation channel C4 beta (TRPC4), mouse; assay: activators of mouse TRPC4 channel, confirmation, cell-based, second round, Fluo4, HEK293 TRPC4beta/mu-opioid, 1 µM (AID 2461;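 active = primary screen active and over 50% activation in each of two duplicate runs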); settings: Fluo4 calcium fluorescence, at 1 µM; hits give high values
[3] = tested on: TRPC4 (transient receptor potential cation channel C4 beta), mouse; assay: positive allosteric modulators of mouse TRPC4, confirmation, cell-based, second round, Fluo-4, HEK293 TRPC4beta/mu-opioid, 1 µM (AID 2554;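 active = primary screen hit whose fluorescence ratio, in both repeats, exceeds the weak agonist control mean by 3 SD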); settings: DAMGO EC20, Fluo-4 calcium flux, at 1 µM; hits give high values
[4] = tested on: TRPC4 beta (transient receptor potential cation channel C4), mouse; assay: positive allosteric modulators of mouse TRPC4, confirmation, cell-based, Fluo-4, HEK293 TRPC4beta/mu-opioid (AID 2555;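 active = primary screen hit whose calcium fluorescence ratio, in both repeats, exceeds the weak agonist control mean by 3 SD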); settings: DAMGO EC20, Fluo-4 calcium flux, at 10 µM; hits give high values
[5] = molecular target: Short transient receptor potential channel 4 (Mus musculus) (UniProt Q9QUQ5); assay: inhibitors of mouse TRPC4 channel, confirmation, cell-based, Fluo4, HEK293 TRPC4beta/mu-opioid (AID 2636;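 active = calcium signal cut by more than 3 SD below the full-agonist control yet still positive, in both repeats and the earlier primary screen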); settings: DAMGO, Fluo4 calcium flux, at 10 µM; hits give high values
Sequence of Short transient receptor potential channel 4 (Mus musculus) (Q9QUQ5 whole entry, looked up): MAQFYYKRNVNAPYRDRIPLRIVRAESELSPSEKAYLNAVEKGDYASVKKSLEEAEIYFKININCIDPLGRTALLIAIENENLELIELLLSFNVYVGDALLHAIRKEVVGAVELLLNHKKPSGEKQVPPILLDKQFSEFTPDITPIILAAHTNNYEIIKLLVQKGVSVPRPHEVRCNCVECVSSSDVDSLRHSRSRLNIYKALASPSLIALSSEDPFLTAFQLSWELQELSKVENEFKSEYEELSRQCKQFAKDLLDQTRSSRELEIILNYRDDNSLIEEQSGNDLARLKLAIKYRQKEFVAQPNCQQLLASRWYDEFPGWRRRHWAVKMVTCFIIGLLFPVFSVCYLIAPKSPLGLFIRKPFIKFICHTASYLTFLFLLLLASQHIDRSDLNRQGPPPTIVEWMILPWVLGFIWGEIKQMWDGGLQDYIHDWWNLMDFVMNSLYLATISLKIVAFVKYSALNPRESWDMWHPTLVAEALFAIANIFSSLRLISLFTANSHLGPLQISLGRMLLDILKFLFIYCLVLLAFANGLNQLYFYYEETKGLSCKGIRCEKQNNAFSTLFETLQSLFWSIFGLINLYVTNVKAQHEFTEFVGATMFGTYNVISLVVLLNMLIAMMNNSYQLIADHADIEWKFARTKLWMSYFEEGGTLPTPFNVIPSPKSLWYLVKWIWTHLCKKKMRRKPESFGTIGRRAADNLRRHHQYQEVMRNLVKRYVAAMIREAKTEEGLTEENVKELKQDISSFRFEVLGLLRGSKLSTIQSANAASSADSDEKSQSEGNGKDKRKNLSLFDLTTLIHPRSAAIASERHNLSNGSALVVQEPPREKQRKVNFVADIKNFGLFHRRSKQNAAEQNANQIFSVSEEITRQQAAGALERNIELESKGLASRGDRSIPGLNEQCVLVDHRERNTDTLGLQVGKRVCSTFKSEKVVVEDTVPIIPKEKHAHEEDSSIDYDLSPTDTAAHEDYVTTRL

[6] = molecular target: Short transient receptor potential channel 4 (Mus musculus) (UniProt Q9QUQ5); assay: inhibitors of mouse TRPC4 channel, confirmation, cell-based, second round, Fluo4, HEK293 TRPC4beta/mu-opioid, 1 µM (AID 2637;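 active = calcium signal ratio cut to more than 3 SD under the fully stimulated control mean yet still positive, in both repeats and the primary screen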;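 for inhibition: percent of integrated ratio relative to wells lacking test compound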); settings: Fluo4 calcium flux, DAMGO, at 1 µM; hits give high values
[7] = molecular target: Short transient receptor potential channel 4 (Mus musculus) (UniProt Q9QUQ5); assay: mouse TRPC4 channel activators, dose response, cell-based, HEK293 TRPC4/mu-opioid, Fluo-4 calcium (AID 434937)
[8] = molecular target: Short transient receptor potential channel 4 (Mus musculus) (UniProt Q9QUQ5); assay: TRPC4 positive allosteric modulators, dose response, cell-based, HEK293 TRPC4/mu-opioid, Fluo-4 calcium, EC20 DAMGO (AID 434941;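 active = earlier screen potentiator hit that boosts the TRPC4 ion channel at some dose, with a dose response; inactive = no potentiation, no dose response, or not a prior hit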;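 note: calcium entry triggered by an EC20 dose of DAMGO at the co-expressed mu-opioid receptor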)
[9] = molecular target: Short transient receptor potential channel 6 (Mus musculus) (UniProt Q61143); assay: inhibition of mouse TRPC6 channel, confirmation, selectivity assay for TRPC4 inhibitor project, cell-based, HEK293, membrane potential dye, duplicate (AID 434948;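 active = active in primary screen and both duplicates, each dropping signal beyond three positive-control SD with fluorescence still positive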); settings: HEK293 TRPC6, membrane potential dye fluorescence, at 10 µM, stimulated with maximal-effect acetylcholine; hits give high values
Sequence of Short transient receptor potential channel 6 (Mus musculus) (Q61143 whole entry, looked up): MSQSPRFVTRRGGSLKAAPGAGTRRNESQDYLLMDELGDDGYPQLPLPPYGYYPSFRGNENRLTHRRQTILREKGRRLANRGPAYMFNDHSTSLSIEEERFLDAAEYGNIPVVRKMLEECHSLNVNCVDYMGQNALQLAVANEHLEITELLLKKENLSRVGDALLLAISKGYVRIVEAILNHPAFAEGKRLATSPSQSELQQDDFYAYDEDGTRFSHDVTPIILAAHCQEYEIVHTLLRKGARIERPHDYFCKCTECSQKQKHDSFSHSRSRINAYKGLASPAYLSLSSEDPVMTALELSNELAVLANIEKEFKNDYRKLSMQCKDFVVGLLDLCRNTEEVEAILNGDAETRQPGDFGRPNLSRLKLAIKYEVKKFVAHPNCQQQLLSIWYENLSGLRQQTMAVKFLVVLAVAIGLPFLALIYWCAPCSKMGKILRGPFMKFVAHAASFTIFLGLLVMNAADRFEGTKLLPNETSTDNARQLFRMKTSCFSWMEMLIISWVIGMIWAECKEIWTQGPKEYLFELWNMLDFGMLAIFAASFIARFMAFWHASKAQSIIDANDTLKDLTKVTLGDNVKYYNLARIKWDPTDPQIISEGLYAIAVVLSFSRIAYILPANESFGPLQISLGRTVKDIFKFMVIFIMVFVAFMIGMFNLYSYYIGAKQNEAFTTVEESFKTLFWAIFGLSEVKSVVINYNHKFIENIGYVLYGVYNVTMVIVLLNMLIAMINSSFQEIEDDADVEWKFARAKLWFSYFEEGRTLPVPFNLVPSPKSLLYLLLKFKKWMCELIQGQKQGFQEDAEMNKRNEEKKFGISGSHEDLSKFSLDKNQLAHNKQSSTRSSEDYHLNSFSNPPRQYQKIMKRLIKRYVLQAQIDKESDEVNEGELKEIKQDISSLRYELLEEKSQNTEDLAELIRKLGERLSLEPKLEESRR

[10] = molecular target: Short transient receptor potential channel 6 (Mus musculus) (UniProt Q61143); assay: activation of mouse TRPC6 channel, confirmation, selectivity assay for TRPC4 activator project, cell-based, HEK293, membrane potential dye, duplicate (AID 434950;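 active = membrane potential signal rise above negative control mean plus 3 SD in both duplicates, also active in the earlier TRPC4 screen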); settings: HEK293 TRPC6, membrane potential fluorescence, at 10 µM; hits give high values
[11] = molecular target: Short transient receptor potential channel 6 (Mus musculus) (UniProt Q61143); assay: TRPC6 potentiation by TRPC4 potentiator hits, confirmation, selectivity assay for TRPC4 potentiator project, HEK293 cells, membrane potential dye, duplicate (AID 434952;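 active = compound raising the membrane signal above positive-control mean plus 3 SD in both repeats, and a primary screen hit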); settings: HEK293 TRPC6, membrane potential dye fluorescence, at 10 µM, maximal acetylcholine added after compound; hits give high values
[12] = molecular target: Short transient receptor potential channel 4 (Mus musculus) (UniProt Q9QUQ5); assay: calcium flux activators in TRPC4/5HT1a cells, counter-screen for TRPC4 activator project, cell-based, second counter screen, HEK293 TRPC4/5HT1a, Fluo-4 (AID 434977;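 active = calcium signal rise above buffer-control mean plus 5 SD in both duplicates, and also a hit in the primary screen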); settings: Fluo-4 calcium flux, at 10 µM; hits give high values
[13] = calcium flux inhibitors in TRPC4/5HT1a cells, confirmation, counter-screen for TRPC4 inhibitor project, cell-based, second counter screen, HEK293 TRPC4/5HT1a, Fluo-4 (AID 434978;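 active = primary screen active whose calcium signal fell more than 3 SD beyond the full-serotonin control mean in both duplicate plates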;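 for outcome: serotonin given first at submaximal then at maximal dose after compound preincubation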); settings: Fluo-4 calcium flux, at 10 µM, serotonin added to trigger calcium flux; hits give high values
[14] = tested on: TRPC4 (mouse), co-expressed with 5HT1a in HEK293; assay: calcium flux potentiators in TRPC4/5HT1a cells, confirmation, counter-screen for TRPC4 potentiator project, cell-based, second counter screen, HEK293 TRPC4/5HT1a, Fluo-4 (AID 434979;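 active = signal rise over 3 SD above mean of control wells given weak agonist, in both repeats and first screen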); settings: Fluo-4 calcium flux, at 10 µM, serotonin added at its EC20 dose; hits give high values
[15] = calcium flux activation in mu-opioid HEK293 cells, confirmation, counter-screen for TRPC4 activator project, cell-based, HEK293 mu-opioid receptor line (AID 449723;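 active = hit in primary screen, with calcium signal over 5 SD above buffer well mean in both duplicates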;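 note: counter screen cells carry the mu-opioid receptor alone and lack TRPC4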); settings: Fluo-4 calcium fluorescence, at 10 µM; hits give high values
[16] = calcium flux enhancement in mu-opioid HEK293 cells, confirmation, counter-screen for TRPC4 allosteric potentiator project, cell-based, HEK293 mu-opioid receptor line (AID 449724;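 active = calcium signal rise more than 3 SD above the low-dose agonist control mean, in both duplicate plates and the primary screen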); settings: Fluo-4 calcium flux, at 10 µM, compound added before EC20 DAMGO stimulus; hits give high values

## Cc1nc2ccccc2n1CC(O)COc1ccccc1Cl (stereo not given)
[1]
  outcome: inactive
[2]
  outcome: inactive
[3]
  outcome: inactive
[4]
  outcome: inactive
[5]
  inhibition: 72% (active)
[6]
  inhibition: 40% (active)
[7]
  outcome: inactive
[8]
  outcome: inactive
[9]
  outcome: inactive
[10]
  outcome: inactive
[11]
  outcome: inactive
[12]
  outcome: inactive
[13]
  outcome: inactive
[14]
  outcome: inactive
[15]
  outcome: inactive
[16]
  outcome: inactive

## CCCSc1nc(N)nc(-c2cccs2)c1C#N
[1]
  outcome: inactive
[2]
  outcome: inactive
[3]
  outcome: inactive
[4]
  outcome: inactive
[5]
  inhibition: 89% (active)
[6]
  inhibition: 50% (active)
[7]
  outcome: inactive
[8]
  outcome: inactive
[9]
  outcome: inactive
[10]
  outcome: inactive
[11]
  outcome: inactive
[12]
  outcome: inactive
[13]
  inhibition: 36.8% (active)
[14]
  outcome: inactive
[15]
  outcome: inactive
[16]
  outcome: inactive

## CCCCNCC1C(Oc2ccc(Cl)cc2)C(=O)N1c1ccccc1C (stereo not given)
[1]
  outcome: inactive
[2]
  outcome: inactive
[3]
  outcome: inactive
[4]
  outcome: inactive
[5]
  outcome: inactive
[6]
  outcome: inactive
[7]
  outcome: inactive
[8]
  outcome: inactive
[9]
  outcome: inactive
[10]
  outcome: inactive
[11]
  outcome: inactive
[12]
  outcome: inactive
[13]
  outcome: inactive
[14]
  outcome: inactive
[15]
  outcome: inactive
[16]
  outcome: inactive

## Oc1c(CN2CCCCC2)cc(Br)c2cccnc12
[1]
  outcome: inactive
[2]
  outcome: inactive
[3]
  outcome: inactive
[4]
  outcome: inactive
[5]
  inhibition: 93% (active)
[6]
  outcome: inactive
[7]
  outcome: inactive
[8]
  outcome: inactive
[9]
  outcome: inactive
[10]
  outcome: inactive
[11]
  outcome: inactive
[12]
  outcome: inactive
[13]
  inhibition: 4.44% (active)
[14]
  outcome: inactive
[15]
  outcome: inactive
[16]
  outcome: inactive

## Cc1cc(Nc2ccccc2)nc2cc(O)ccc12
[1]
  outcome: inactive
[2]
  outcome: inactive
[3]
  outcome: inactive
[4]
  outcome: inactive
[5]
  inhibition: 93% (active)
[6]
  inhibition: 52% (active)
[7]
  outcome: inactive
[8]
  outcome: inactive
[9]
  outcome: inactive
[10]
  outcome: inactive
[11]
  outcome: inactive
[12]
  outcome: inactive
[13]
  inhibition: 14.4% (active)
[14]
  outcome: inactive
[15]
  outcome: inactive
[16]
  outcome: inactive

## Cc1ccccc1OCCn1c(C)nc2ccccc21
[1]
  outcome: inactive
[2]
  outcome: inactive
[3]
  outcome: inactive
[4]
  outcome: inactive
[5]
  inhibition: 36% (active)
[6]
  inhibition: 57% (active)
[7]
  outcome: inactive
[8]
  outcome: inactive
[9]
  outcome: inactive
[10]
  outcome: inactive
[11]
  outcome: inactive
[12]
  outcome: inactive
[13]
  inhibition: 13.3% (active)
[14]
  outcome: inactive
[15]
  outcome: inactive
[16]
  outcome: inactive

## Brc1ccc(N/N=C(/N=Nc2nn[nH]n2)c2ccccc2)cc1
[1]
  outcome: inactive
[2]
  outcome: inactive
[3]
  outcome: inactive
[4]
  outcome: inactive
[5]
  outcome: inactive
[6]
  outcome: inactive
[7]
  outcome: inactive
[8]
  outcome: inactive
[9]
  inhibition: 25.5% (active)
[10]
  outcome: inactive
[11]
  outcome: inactive
[12]
  outcome: inactive
[13]
  inhibition: 30.4% (active)
[14]
  outcome: inactive
[15]
  outcome: inactive
[16]
  outcome: inactive

## O=C(Nc1ccccc1Oc1cccnc1)C1CCCN(Cc2ccc(F)cc2)C1 (stereo not given)
[1]
  outcome: inactive
[2]
  outcome: inactive
[3]
  outcome: inactive
[4]
  outcome: inactive
[5]
  inhibition: 87% (active)
[6]
  inhibition: 43% (active)
[7]
  outcome: inactive
[8]
  outcome: inactive
[9]
  outcome: inactive
[10]
  outcome: inactive
[11]
  outcome: inactive
[12]
  outcome: inactive
[13]
  inhibition: 30.2% (active)
[14]
  outcome: inactive
[15]
  outcome: inactive
[16]
  outcome: inactive

## CCC1CCCCN1Cc1nc2c(c(=O)n(C)c(=O)n2C)n1Cc1ccccc1 (stereo not given)
[1]
  outcome: inactive
[2]
  outcome: inactive
[3]
  outcome: inactive
[4]
  outcome: inactive
[5]
  inhibition: 74% (active)
[6]
  outcome: inactive
[7]
  outcome: inactive
[8]
  outcome: inactive
[9]
  outcome: inactive
[10]
  outcome: inactive
[11]
  outcome: inactive
[12]
  outcome: inactive
[13]
  inhibition: 38.1% (active)
[14]
  outcome: inactive
[15]
  outcome: inactive
[16]
  outcome: inactive

## Cc1ccc(Oc2ccccc2/C=N/O)cc1
[1]
  outcome: inactive
[2]
  outcome: inactive
[3]
  outcome: inactive
[4]
  outcome: inactive
[5]
  inhibition: 89% (active)
[6]
  outcome: inactive
[7]
  outcome: inactive
[8]
  outcome: inactive
[9]
  outcome: inactive
[10]
  outcome: inactive
[11]
  outcome: inactive
[12]
  outcome: inactive
[13]
  inhibition: 10.1% (active)
[14]
  outcome: inactive
[15]
  outcome: inactive
[16]
  outcome: inactive

## CCCNC(=O)c1nnsc1S(=O)c1ccc(Cl)cc1 (stereo not given)
[1]
  outcome: inactive
[2]
  outcome: inactive
[3]
  outcome: inactive
[4]
  outcome: inactive
[5]
  inhibition: 88% (active)
[6]
  inhibition: 42% (active)
[7]
  outcome: inactive
[8]
  outcome: inactive
[9]
  outcome: inactive
[10]
  outcome: inactive
[11]
  outcome: inactive
[12]
  outcome: inactive
[13]
  inhibition: 20.3% (active)
[14]
  outcome: inactive
[15]
  outcome: inactive
[16]
  outcome: inactive

## Cn1c(NCc2ccccc2O)nc2ccccc21
[1]
  outcome: inactive
[2]
  outcome: inactive
[3]
  outcome: inactive
[4]
  outcome: inactive
[5]
  inhibition: 62% (active)
[6]
  outcome: inactive
[7]
  outcome: inactive
[8]
  outcome: inactive
[9]
  outcome: inactive
[10]
  outcome: inactive
[11]
  outcome: inactive
[12]
  outcome: inactive
[13]
  outcome: inactive
[14]
  outcome: inactive
[15]
  outcome: inactive
[16]
  outcome: inactive

## Cc1cc2[nH]c3ccccc3c2c(C)n1
[1]
  outcome: inactive
[2]
  outcome: inactive
[3]
  outcome: inactive
[4]
  outcome: inactive
[5]
  inhibition: 87% (active)
[6]
  outcome: inactive
[7]
  outcome: inactive
[8]
  outcome: inactive
[9]
  inhibition: 41.5% (active)
[10]
  outcome: inactive
[11]
  outcome: inactive
[12]
  outcome: inactive
[13]
  inhibition: 20.3% (active)
[14]
  outcome: inactive
[15]
  outcome: inactive
[16]
  outcome: inactive

## c1csc(CNc2nc(-c3cccs3)nc3ccccc23)c1
[1]
  outcome: inactive
[2]
  outcome: inactive
[3]
  outcome: inactive
[4]
  outcome: inactive
[5]
  inhibition: 78% (active)
[6]
  outcome: inactive
[7]
  outcome: inactive
[8]
  outcome: inactive
[9]
  outcome: inactive
[10]
  outcome: inactive
[11]
  outcome: inactive
[12]
  outcome: inactive
[13]
  inhibition: 29.7% (active)
[14]
  outcome: inactive
[15]
  outcome: inactive
[16]
  outcome: inactive

## O=C(c1cccc(C(=O)N2CCN(c3ccccc3)CC2)c1)N1CCN(c2ccccc2)CC1
[1]
  outcome: inactive
[2]
  outcome: inactive
[3]
  outcome: inactive
[4]
  outcome: inactive
[5]
  inhibition: 92% (active)
[6]
  inhibition: 46% (active)
[7]
  outcome: inactive
[8]
  outcome: inactive
[9]
  outcome: inactive
[10]
  outcome: inactive
[11]
  outcome: inactive
[12]
  outcome: inactive
[13]
  inhibition: 26.9% (active)
[14]
  outcome: inactive
[15]
  outcome: inactive
[16]
  outcome: inactive
